# POLI inh = inhibitors of human DNA polymerase iota. Potency, µM (highest dose often 115 µM), for the others: at the top dose activity, negative = inhibition, hits mostly inhibitors. Pol iota fluorescent replication assay, 10 min. hit rate 1% among 390,000; note: potency is the fitted concentration of half-maximal effect
# Target sequence (Q9UNA4 whole entry, looked up): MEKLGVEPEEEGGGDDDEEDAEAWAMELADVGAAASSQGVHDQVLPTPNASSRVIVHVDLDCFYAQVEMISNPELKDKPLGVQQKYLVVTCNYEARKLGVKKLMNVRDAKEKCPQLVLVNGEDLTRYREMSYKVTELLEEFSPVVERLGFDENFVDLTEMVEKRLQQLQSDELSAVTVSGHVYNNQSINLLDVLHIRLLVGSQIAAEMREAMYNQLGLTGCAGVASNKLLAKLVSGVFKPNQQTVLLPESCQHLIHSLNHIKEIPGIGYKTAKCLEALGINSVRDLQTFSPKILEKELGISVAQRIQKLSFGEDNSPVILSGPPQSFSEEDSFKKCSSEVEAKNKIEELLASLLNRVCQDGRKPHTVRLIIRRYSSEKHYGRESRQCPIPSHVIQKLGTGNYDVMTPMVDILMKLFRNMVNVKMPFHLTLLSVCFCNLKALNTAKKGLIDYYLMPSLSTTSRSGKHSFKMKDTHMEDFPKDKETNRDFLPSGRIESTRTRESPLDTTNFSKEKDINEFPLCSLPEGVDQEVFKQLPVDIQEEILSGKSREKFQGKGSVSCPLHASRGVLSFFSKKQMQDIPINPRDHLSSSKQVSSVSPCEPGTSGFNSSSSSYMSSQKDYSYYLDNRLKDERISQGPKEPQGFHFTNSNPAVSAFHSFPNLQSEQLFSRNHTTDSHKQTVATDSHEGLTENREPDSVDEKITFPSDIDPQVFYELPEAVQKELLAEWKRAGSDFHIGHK
#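 Fluorescent replication assay read twice, at 0 min and 10 min after adding 50 nM (final) substrate. Enzyme (10 nM) and compounds were first incubated 15 min at room temperature; enzyme-free buffer wells were negative controls.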
# PI5P4Ka inh = blocks human PI5P4K alpha kinase activity. P48426. hit rate 1.2% among 330,000. AID 652105. max response, %. PI5P4Kalpha enzyme, ADP-Glo luminescence, 60 min; active compounds read low; active = max response of -50% or lower; inconclusive = between -30% and -50%; inactive = -30% or higher; note: value at the top dose of about 77 µM; % is set by controls: 0 for no effect and ±100 for the full control effect
#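 Quantitative HTS of the MLSMR library against PI5P4Kalpha with substrate. ATP added last at 5 microM final; room temperature, 60 minutes. Remaining ATP depleted, ADP converted and read as luminescence.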
# Pol kappa inh-1 = blocks human DNA polymerase kappa activity; purified Pol kappa, fluorescent DNA synthesis assay, 10 min; Potency, µM (titrated, usually from 107 µM), for the others: at the top dose activity, negative = inhibition, actives largely listed as inhibitors; hit rate 0.53% among 400,000; note: potency is the fitted concentration of half-maximal effect; % is set by controls: 0 for no effect and ±100 for the full control effect
#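 First, compounds were pin-transferred onto 10 nM Pol kappa. After 15 min at room temperature, substrate was added to 50 nM final. Fluorescence was then measured kinetically at 0 and 10 min.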
# WRN helicase inh = WRN helicase (human) inhibition. Q14191. WRN helicase unwinding, fluorescent forked duplex, kinetic. Potency, µM (top dose mostly 114 µM), for the others: at the top dose activity change, negative = inhibition, hits mostly inhibitors. hit rate 0.46% among 360,000. AID 651768; note: potency is the fitted concentration of half-maximal effect; % is set by controls: 0 for no effect and ±100 for the full control effect; nearly all actives have a fitted effect of over 55% in size
#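 Kinetic fluorescence helicase assay: unwinding of a quenched forked DNA duplex (100 nM final) with 2 mM ATP final raises red fluorescence (525/598 nm). Compounds sat 15 min at room temperature with 20 nM WRN beforehand.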
# Pol eta inh-1 = inhibitors of human DNA polymerase eta. Q9Y253. recombinant Pol eta, fluorescent DNA replication assay. Potency, µM (titrated, usually from 114 µM), for the others: top-dose activity change, negative = inhibition, most hits filed as inhibitors. hit rate 1.2% among 390,000; note: potency is the fitted concentration of half-maximal effect; % is set by controls: 0 for no effect and ±100 for the full control effect
#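 Pol eta at 10 nM preincubated with compounds 15 min at room temperature; reaction started with fluorescent substrate (50 nM final) and read kinetically at 0 and 10 min.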
# Pol beta inh = blocks human DNA polymerase beta activity; P06746; Pol beta primer extension/strand displacement, fluorescence kinetic; Potency, µM (top dose mostly 114 µM), for inactives: at the highest dose activity change, negative = inhibition, usual class: inhibitors; hit rate 1.3% among 340,000; note: potency is the fitted concentration of half-maximal effect; % is set by controls: 0 for no effect and ±100 for the full control effect
#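 10 nM enzyme + cpd, 15 min RT; start with substrate 50 nM final; read 0 min and after 10 min RT. Corrected, normalized data; 4-parameter Hill curve fit.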
# TbPGK inh = TbPGK inhibition, hit validation; Potency, µM (top dose mostly 57.5 µM), without a hit: at the top dose activity change, negative = inhibition, hits mostly inhibitors; TbPGK coupled GAPDH assay, Kinase-Glo luminescence; shares compounds with Pol kappa inh-1; hit rate 79% among 500; note: potency is the fitted concentration of half-maximal effect; % is set by controls: 0 for no effect and ±100 for the full control effect; nearly all actives have a fitted effect of over 65% in size
# POLI cherry-pick = Inhibitors of human DNA polymerase iota, confirmation. Pol iota primer extension, TAMRA/BHQ fluorescence. shares compounds with Pol kappa inh-1. hit rate 77% among 1,500. Potency, µM, actives largely listed as inhibitors. AID 720496; note: potency is the fitted concentration of half-maximal effect
# GALK confirm = galactokinase (human) inhibition, confirmation; shares compounds with Pol eta inh-1; Potency, µM (doses to about 115 µM), for the others: at the highest dose activity, negative = inhibition, hits mostly inhibitors; hit rate 70% among 150; purified GALK, Kinase-Glo ATP depletion luminescence
# GALK redox cs = generates H2O2 by redox cycling, flagging GALK artifacts; shares compounds with Pol eta inh-1; Phenol red-HRP H2O2 redox cycling, absorbance 600 nm; Potency, µM (titrated, usually from 115 µM), for inactives: top-dose activity change, negative = H2O2 signal, actives largely listed as inhibitors; hit rate 40% among 150; AID 2035
# HEK293 viability = counter-screen for GALK inhibitors: HEK293 cell cytotoxicity | Potency, µM (titrated, usually from 46.1 µM), without a hit: top-dose activity change, negative = cytotoxicity, most hits filed as inhibitors | shares compounds with Pol eta inh-1 | HEK-293 viability, ATP luminescence (CellTiter-Glo), 24/48 h | hit rate 10% among 170; note: potency is the fitted concentration of half-maximal effect; % is set by controls: 0 for no effect and ±100 for the full control effect
# Pol kappa inh-2 = Pol kappa (human) inhibition, cherry-pick confirmation; shares compounds with Pol eta inh-1; purified Pol-kappa, fluorescent strand-displacement substrate; Potency, µM, hits mostly inhibitors; hit rate 76% among 920; note: potency is the fitted concentration of half-maximal effect
# Pol eta inh-2 = confirmation of human DNA polymerase eta inhibitors | shares compounds with Pol eta inh-1 | Pol eta primer extension, TAMRA/BHQ fluorescence, 10 min | Potency, µM, most hits filed as inhibitors | hit rate 64% among 2,600; note: potency is the fitted concentration of half-maximal effect
# The depositor's hits bear a star; i = inactive; ? = inconclusive; nt = not tested or not shown; [ ] = remark or other dose. Hits are enriched below; roughly 2.8% of the tested compounds scored in any of these assays. Unless noted, calls come from the whole dose curve; as a rule, active = well fitted curve in the direction sought with a large enough effect; inconclusive = small, poorly fitted or top-dose-only effect, or another doubt; inactive = no such curve, though single readings can be large; an effect the other way counts as inactive or inconclusive.
SMILES,POLI inh,PI5P4Ka inh,Pol kappa inh-1,WRN helicase inh,Pol eta inh-1,Pol beta inh,POLI cherry-pick,Pol eta inh-2,others
Cc1cc(NC(=O)CSc2nc3c(c(-c4cccnc4)c2C#N)CCC3)no1,28%,nt,2%,?,?,1%,38*,nt,Pol kappa inh-2=38*
CC(C)OCCCNC(=O)CCCN1C(=O)CCn2nc(-c3cccn3C)cc21,-1%,nt,-14%[60.1 µM],nt,-11%,5%,nt,nt,
Cc1cc(C)n(CCC(=O)Nc2ccc(Cl)cc2)n1,-15%,nt,-13%,nt,-21%,?,nt,nt,
CCCCn1c(NS(=O)(=O)c2ccccc2)c(S(=O)(=O)c2ccc(C)cc2)c2nc3ccccc3nc21,7.9µM*,4,-11%,?,45µM*,1%,?,?,
CN(C)c1ccc(C(CNC(=O)c2ccc(C(C)(C)C)cc2)N2CCCC2)cc1 (stereo not drawn),24%,nt,-14%[60.1 µM],nt,-23%,3%,nt,nt,
Cc1ccc(C(=O)NNC(=O)CSc2nnc3c(n2)[nH]c2ccc(F)cc23)cc1,11%,nt,-1%,-14%,79µM*,5µM*,19*,?,Pol kappa inh-2=19*
COc1cccc(-n2nnc3c(=O)n(CC(=O)N4CCC(C)CC4)cnc32)c1,19%,nt,1%,0%[57.1 µM],-9%,6%,nt,nt,
O=C(N/C=C/c1ccco1)NCc1ccccc1,?,?,35µM*,?,18µM*,16µM*,27*,27*,
O=C(O)CCNc1cc(N2CCN(C(=O)c3ccco3)CC2)c2noc3c2c1C(=O)c1ccccc1-3,?,-58*,13µM*,18µM*,3.2µM*,18µM*,17*,6.7*,TbPGK inh=21µM*;Pol kappa inh-2=?
CC(C)Oc1ccc(C(=O)NC(=S)Nc2ccc(Cl)c(C(=O)O)c2)cc1,3%,-14,6%,1%,-17%,-1%,nt,nt,
CC1=C(C#N)c2nc(N)c(C#N)c(C)c2/C1=C\c1ccc(-c2ccccc2C(=O)O)o1,?,-72*,22µM*,25µM*,7.9µM*,10µM*,42*,27*,
O=C(N/N=C/c1cccn1-c1cccc(C(=O)O)c1)Nc1ccccc1,?,-24,79µM*,-15%[11.6 µM],7.9µM*,28µM*,75*,60*,
O=c1c2ccccc2ncn1Cc1ccc(Cl)c(Cl)c1,37%,5,1%,1%,-18%,12%,nt,nt,
CCCCCCC(=O)N(O)C1CC(=O)N(c2ccc(Br)cc2)C1=O (stereo not drawn),1%,nt,-2%,0%,-9%,0%,nt,nt,
O=C(CNC(=O)c1cccs1)N/N=C/c1ccco1,-3%,0,5%,6%,-8%,-2%,nt,nt,
N#Cc1c(-c2ccccc2)nc(SCC(=O)N2c3ccccc3Sc3ccccc32)[nH]c1=O,?,-22,-14%,?,40µM*,25µM*,84*,?,GALK confirm=30µM*;GALK redox cs=-4%;HEK293 viability=1%
CCS(=O)(=O)C1=NN2C(=N)/C(=C\c3ccc(SCc4ccco4)o3)C(=O)N=C2S1,?,-91*,28µM*,56µM*,4.5µM*,11µM*,38*,17*,
COc1cccc(C2N=C(Nc3nc4ccccc4o3)NC3=C2C(=O)CC(C)(C)C3)c1 (stereo not drawn),nt,nt,nt,nt,nt,nt,nt,nt,HEK293 viability=6%
CC1CCc2sc(C(=O)NC3CCCCC3)cc2C1 (stereo not drawn),9%,4,8%,-4%,-5%,nt,nt,nt,
O=C1NN(c2ccccc2)C(=O)/C1=C\c1ccc(-c2cc([N+](=O)[O-])ccc2O)o1,16µM*,-69*,40µM*,-20%[11.6 µM],20µM*,10µM*,?,27*,
CC(CNc1ccccc1O)C(=O)O (stereo not drawn),?,-3,?,-26%,25µM*,8.9µM*,nt,60*,TbPGK inh=?
COCCN(C(=O)c1cc2c(s1)CCC2)c1c(N)n(CC(C)C)c(=O)[nH]c1=O,20µM*,?,45µM*,45µM*,8.9µM*,nt,21*,48*,Pol kappa inh-2=19*
O=C(Cc1ccc(Br)cc1)Nc1ncc([N+](=O)[O-])s1,?,?,-5%,-6%[11.6 µM],?,?,nt,?,Pol kappa inh-2=?
O=C(CN1C(=O)C2CCCCC2C1=O)Nc1nc(-c2ccccn2)cs1 (stereo not drawn),-13%,-25,-11%,6%,?,1%,nt,nt,
COc1ccc(-n2nnc3c(=O)n(CC(=O)N4CCC(C)CC4)cnc32)cc1,17%,0,10%,-6%,-5%,-7%,nt,nt,GALK confirm=-5%;GALK redox cs=1%;HEK293 viability=-5%
COc1ccc(C(=O)N/N=C/c2ccc(OC)c(COc3c(F)c(F)cc(F)c3F)c2)cc1,45µM*,-5,-16%,-6%[11.6 µM],?,50µM*,?,nt,Pol kappa inh-2=?
COc1ccc(N2Cc3cccc(C(=O)Nc4ccc(C(C)C)cc4)c3C2=O)cc1,56µM*,nt,?,nt,nt,11µM*,?,?,Pol kappa inh-2=30*
Cc1c(C(=O)O)sc2nc(CSc3ncc(C(F)(F)F)cc3Cl)[nH]c(=O)c12,?,?,-19%,-19%,32µM*,40µM*,?,67*,
CCN(CC)c1ccc(/C=C(\C#N)C(=O)c2ccc(Br)cc2)cc1,?,-2,22µM*,28µM*,?,40µM*,67*,43*,Pol kappa inh-2=67*
O=c1c2cc(O)c(O)cc2oc2cc(O)c(C3OC(CO)C(O)C(O)C3O)c(O)c12 (stereo not drawn),?,1,4µM*,-17%,8.9µM*,nt,15*,19*,Pol kappa inh-2=7.5*

# Source: PubChem (National Center for Advancing Translational Sciences (NCATS))
